Laboratory results published in PubChem BioAssay (NCI).
Compounds without any hit were thinned out: in the full panel of roughly 83,000, 20% have a hit.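 Note: values are percent growth. 100 is the growth of untreated cells, values between 100 and 0 indicate rising inhibition; between -100 and 0 indicates cell death.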 A number with no mark means an inactive call. Activity calls are given as the source filed them.

System: A498 renal
Experiment: NCI-60 one-dose screen, 48 h (100 = growth as untreated, 0 = no growth, -100 = all killed)
Conditions: 10 µM
Protocol: Growth inhibition of the A498 human tumor cell line is measured as a screen for anti-cancer activity. Cells are grown in 96 well plates and exposed to the test compound for 48 hours. Compounds are tested at a single concentration, which is 10^-5 M for most compounds. The reported endpoint is percent growth (GI% or GIPRCNT), where numbers from 0 - 100% represent growth inhibition, and numbers from -100% - 0 represent cell death. For example, a value of 40 represents 60% growth inhibition. A value of 0 means no net growth occurred over the course of the experiment. A value of -40 indicates 40% of cells at the beginning of the experiment died by the end of the experiment. A value of -100 means all cells are dead at the end of the experiment.
NCI-60 Human Tumor Cell Lines Screen was performed using the standard one-dose NCI protocol, which is described in more detail at https://dtp.cancer.gov/discovery_development/nci-60/default.htm.
Compounds with GIPRCNT values below 10 were considered active. Activity score was based on GIPRCNT using the following formula: […]
Score is 0 for GIPRCNT values of 100 or above, 50 for GIPRCNT values of 0, and 100 for GIPRCNT values of -100.

SMILES | growth
Cc1cc(C)nc(SCC(=O)Nc2ccc(S(N)(=O)=O)cc2)n1 | 123%
O=C(Nc1nc2ccccc2s1)c1ccc(Br)cc1 | 115%
O=C1NC(=NC23CC4CC(CC(C4)C2)C3)N/C1=C\c1ccc2ncoc2c1 | -5.36% (active)
COc1ccccc1[C@H]1C(C(=O)c2ccc(O)cc2)C2(N[C@@H]1c1ccccc1)C(=O)Nc1ccc(Br)cc12 (stereo not given in full) | 37.4%
O=C(CSc1nnc(-c2ccc3nc(-c4ccc(Cl)cc4)[nH]c3c2)o1)Nc1ccc(Cl)cc1 | 26%
CCCCSc1nc(Nc2ccc(/C(C)=N/NC(N)=S)cc2)c(C#N)c(-c2ccc(OC)cc2)n1 | 32.2%
CCN1CCN(c2ccc(NC(=O)Nc3ccc(-c4cc(C(=O)NC(C)C)c5ncccc5n4)cc3)cc2C(F)(F)F)CC1 | -99.1% (active)
Cc1ccc(C(=O)NCCCNc2nc(Nc3ccc(N4CCN(C)CC4)cc3)nc3ccsc23)cc1 | 137%
CCOc1ccc2ncc(C#Cc3cncc(C(=O)Nc4ccc(CN5CCN(C)CC5)c(C(F)(F)F)c4)c3)n2n1 | 15.9%
CN1CCN(Cc2ccc(NC(=O)c3cncc(C#Cc4cnc5ccc(N[C@@H]6CCOC6)nn45)c3)cc2C(F)(F)F)CC1 | -97.6% (active)
CS(=O)(=O)Nc1ccc(-c2ccc3c(c2)ncn3-c2ccc(NC(=O)Nc3ccc(Cl)c(C(F)(F)F)c3)cc2)cc1 | -85.9% (active)
COC(=O)C[C@](O)(CCCC(C)(C)O)C(=O)O[C@H]1C(OC)=C[C@@]23CCC(=O)N2CCc2cc4c(cc2[C@@H]13)OCO4 | 76.6%
O=C(c1ccc(-n2c(=O)[nH]c3ccccc3c2=O)cc1)N1CCOCC1 | 116%
Cc1ccc(-c2ccc(SCC(=O)Nc3ccc(Cl)c(C(F)(F)F)c3)nn2)cc1 | 80.3%
Cc1cc(=O)oc2cc(OCCCCOc3ccc(/C=C/C(=O)Nc4ccccc4[N+](=O)[O-])cc3)ccc12 | 127%
NS(=O)(=O)c1ccc(N=Nc2c(O)n(CC(=O)Nc3ccccc3Br)c3ccccc23)cc1 | 94.1%
CC(=O)c1cc(C(=O)N2c3ccccc3Sc3ccccc32)n2ccc(C)cc12 | 85.4%
COc1ccc(-c2cc(C(=O)N=Nc3c(O)[nH]c4ccc(F)cc34)c3ccccc3n2)cc1 | 128%
CC(C)c1ccc(C(=O)Nc2sc3c(c2C(N)=O)CCC(=O)C3=O)cc1 | 130%
CC1(C)CC[C@]2(C(=O)O)CC[C@]3(C)C(=CC[C@@H]4[C@@]5(C)C/C(=C/c6ccncc6)[C@H](O)C(C)(C)[C@@H]5CC[C@]43C)[C@@H]2C1 | 65%

SMILES | growth
CN1CCN(c2ccc(Nc3nc(NCCCNC(=O)C4CCCCC4)c4sccc4n3)cc2)CC1 | 144%
O=c1[nH]n(C(=S)N/N=C/c2ccc(F)cc2)c(=O)c2ccccc12 | 105%
COc1ccc(NC(=O)CSc2nnc(-c3ccc4nc(-c5ccc(Cl)cc5)[nH]c4c3)o2)cc1 | 132%
O=C(CSc1nnc(-c2c[nH]c3ccccc23)n1-c1ccccc1)Nc1ccc(C(=O)/C=C/c2ccc(Br)cc2)cc1 | 106%
Cc1ccc(C(C)C)cc1NC(=O)c1ccccc1N(C)C | 100%
COc1cnc2c(c1)C(=O)c1c-2n(CCCNCCO)c(=O)c2cc(OC)c(OC)cc12 | 101%
O=C(CNc1nc(-c2ccccc2)cs1)Nc1ccc([N+](=O)[O-])cc1 | 109%
O=C(Cc1ccc2c(c1)CN(C1CCC(=O)NC1=O)C2=O)NCc1cccc2ccccc12 (stereo not given) | -13.2% (active)
O=C1NC(=NC2CCCCCC2)N/C1=C\c1ccc2ncoc2c1 | -9.1% (active)
CCCCCCCCCCCCCCCCCCCC(=O)NCCc1c[nH]c2ccc(O)cc12 | 118%
COc1ccc(N(C)c2cc(C#N)nc3ccccc23)cc1N | 113%
O=C(CN1CCN(c2ncnc3c2cnn3-c2ccccc2)CC1)Nc1nncs1 | 49%
COc1cc2c(c(OC)c1OC)C(=O)CC(c1cccc(NC(=O)c3cccc(N)c3)c1)O2 (stereo not given) | 98.8%
Cc1cc(C)nc(NS(=O)(=O)c2ccc(N/C(N)=N/c3nccc(-c4cccs4)n3)cc2)n1 | 117%
O=C(COc1ccc(NC(=O)Nc2ccc(Cl)cc2)cc1)N=Nc1c(O)[nH]c2ccc([N+](=O)[O-])cc12 | 119%
COc1ccc(CN2[C@H](C(=O)NCCCCCCC(=O)NO)Cc3c([nH]c4ccccc34)[C@H]2C2CC2)cc1 | -38.3% (active)
C[C@H]1[C@H](C)CC[C@]2(COC(=O)CCC(=O)NCC#CCN3CCNCC3)CC[C@]3(C)C(=CC[C@@H]4[C@@]5(C)CCCNC(C)(C)[C@@H]5CC[C@]43C)[C@H]12 | 111%
C/C(=N\N=C\c1ccc(N(C)C)cc1)c1ccc2c(c1)Nc1ccccc1S2 | 86.4%
CN1CCO/C1=C(/NC(=O)c1ccc(Cl)cc1)[P+](c1ccccc1)(c1ccccc1)c1ccccc1 | 125%
Cc1cc(C)nc(/N=C(\N)Nc2ccc(S(=O)(=O)Nc3nc(C)cc(C)n3)cc2)n1 | 112%
